The text below walks through data of publication PMC12431657, “Discovery and mechanistic insights of dibenzoylmethane as a broad spectrum inhibitor of coronavirus” (PLOS Pathogens, 2025).

The subject of this assay is HCoV-229E. On the set-up: species or system Huh-7; HTS, protection from HCoV-229E induced cell death, luminescent cell viability (CellCounting-Lite 2.0), inhibition rate. The settings on record: 24 h post infection, 1 h compound pre-incubation, 10 µM, inhibitor.

Like-named read-outs stand apart in the source and are kept apart here. Among all 3,300 compounds or so, about 95 (3%) showed an effect of 50% or more. Shown is part of a subset that was picked to be rich in strong results. Peptide text beside a SMILES is read from it.

Regarding `CC1(C)CCC2(CO)C(=C3C=CC4C5(C)CCC(OC6OC(COC7OC(CO)C(O)C(O)C7O)C(OC7OC(CO)C(O)C(O)C7O)C(O)C6O)CC5C(C)(CO)CC4(C)C3(C)CC2O)C1` (stereo not shown) [Clinodiside A], the “229E Inhibition rate” value was found to be 8.8%.

With `COC(=O)Cc1c[nH]c2ccccc12` [Methyl 2-(1H-indol-3-yl)acetate], the “229E Inhibition rate” value is 38.3%.

Regarding `COc1c(/C=C/C(=O)c2ccc(O)cc2)ccc(O)c1O` [Licochalcone B], the “229E Inhibition rate” value stood at 25.4%.

Take `COc1cc(O)ccc1/C=C/C(=O)c1ccc(O)cc1` [Echinatin]: the “229E Inhibition rate” value was found to be 0%.

Consider `C=C(C)[C@H](C)c1cc(/C=C/C(=O)c2ccc(O)cc2)c(OC)cc1O` [Licochalcone E], for which the “229E Inhibition rate” value was 61.6%.

Consider `CC1=C(O)C(=O)C(C)O1` (stereo not shown) [Furaneol], for which the “229E Inhibition rate” value is 17.8%.

Consider `COc1cc2c(cc1OC)[C@@H](Cc1ccc(Oc3cc(C[C@@H]4c5cc(OC)c(OC)cc5CCN4C)ccc3O)cc1)N(C)CC2` [Dauricine], for which the “229E Inhibition rate” value was 3.6%.

Regarding `O=C(/C=C/c1ccc(O)c(O)c1)OC[C@@H](O)CO[C@@H]1O[C@H](CO)[C@@H](O)[C@H](O)[C@H]1O` [Regaloside C], the “229E Inhibition rate” value came out at 52.3%.

Turning to `O=C(/C=C/c1ccc(O)c(O)c1)OC[C@H]1O[C@@H](OCCc2ccc(O)c(O)c2)[C@H](O)[C@@H](O)[C@@H]1O` [Calceolarioside B], the “229E Inhibition rate” value was found to be 10.8%.

Turning to `O=C(/C=C/c1ccc(O)c(O)c1)c1ccc(O[C@@H]2O[C@H](CO)[C@@H](O)[C@H](O)[C@H]2O)c(O)c1O` [Marein], the “229E Inhibition rate” value is given as 17.9%.

Consider `Cc1cn([C@@H]2O[C@H](CO)[C@@H](O)[C@H]2O)c(=O)[nH]c1=O` [5-Methyluridine], for which the “229E Inhibition rate” value is 14.9%.

Turning to `CC(C)c1cc2c(c(O)c1O)[C@@]13CCCC(C)(C)[C@@H]1[C@H](OC3=O)[C@H]2O` [Rosmanol], the “229E Inhibition rate” value worked out at 0%.

As to `CC1NC(=O)CNC1=O` (stereo not shown) [Cyclo(Ala-Gly)], the “229E Inhibition rate” value is 39.9%.

On to `CCCCCCCCCCCCCCCCC(C(=O)O)C(O)(CC(=O)O)C(=O)O` (stereo not shown) [Agaric acid], for which the “229E Inhibition rate” value is given as 18.4%.

For the compound `CN[C@@H](C)[C@H]1[C@H](O)C[C@@]2(C)[C@@H]3CC[C@H]4C(C)(C)[C@@H](NC)CC[C@@]45C[C@@]35CC[C@]12C` [Cyclovirobuxine D], the “229E Inhibition rate” value is 55.2%.

Take `CC(C)(O)[C@H]1CC[C@@](C)([C@H]2[C@@H](O)C[C@@]3(C)[C@@H]4C[C@H](O)[C@H]5C(C)(C)[C@@H](O)CC[C@@]56C[C@@]46CC[C@]23C)O1` [Cyclogalegenin]: the “229E Inhibition rate” value was 12.6%.

For the compound `CC(C)(O)[C@@H]1CC[C@](C)([C@H]2[C@@H](O)C[C@@]3(C)[C@@H]4C[C@H](O)[C@H]5C(C)(C)[C@@H](O)CC[C@@]56C[C@@]46CC[C@]23C)O1` [Cycloastragenol], the “229E Inhibition rate” value turned out to be 8.6%.

As for `CC(O)CC(=O)O` (stereo not shown) [3-Hydroxybutyric acid], the “229E Inhibition rate” value is 11.2%.

For `COc1cc2c(c(OC)c1OC)-c1c(cc3c(c1OC)OCO3)C[C@H](C)[C@H](C)C2` [Gomisin N], the “229E Inhibition rate” value (229E Inhibition rate, 24 h) stood at 42.9%.

In the case of `C/C=C(\C)C(=O)O[C@@H]1c2cc(OC)c(OC)c(OC)c2-c2c(cc3c(c2OC)OCO3)C[C@H](C)[C@@]1(C)O` [Tigloylgomisin P], the “229E Inhibition rate” value was 40.2%.

As for `COc1cc2c(c(OC)c1OC)-c1c(cc3c(c1O)OCO3)C[C@H](C)[C@@H](C)C2` [Gomisin M2], the “229E Inhibition rate” value worked out at 19.3%.

As for `COc1cc2c(c(OC)c1OC)-c1c(cc3c(c1OC)OCO3)C[C@H](C)[C@H](C)C2` [Schisandrin B], the “229E Inhibition rate” value (229E Inhibition rate, 24 h) is on record as 56.2%.

On to `C/C=C(/C)C(=O)O[C@H]1c2cc(OC)c(OC)c(OC)c2-c2c(cc(OC)c(OC)c2OC)C[C@H](C)[C@]1(C)O` [Angeloylgomisin Q], for which the “229E Inhibition rate” value stood at 42.2%.

With `COc1cc2c(c(OC)c1OC)-c1c(cc3c(c1OC)OCO3)C[C@H](C)[C@@](C)(O)C2` [Schisandrol B], the “229E Inhibition rate” value turned out to be 7.8%.

Take `COc1cc2c(cc1OC)-c1c(OC)c(OC)cc3c1[C@H](C2)N(C)CC3` [Glaucine]: the “229E Inhibition rate” value is 14.2%.

Turning to `COc1cc2c(c(OC)c1OC)-c1c(cc(OC)c(OC)c1OC)C[C@H](C)[C@H](C)C2` [Schisandrin A], the “229E Inhibition rate” value turned out to be 35.1%.

`CN1CCc2cc3c(c4c2C1Cc1ccccc1-4)OCO3` (stereo not shown) [Roemerine]: the “229E Inhibition rate” value was found to be 25.9%.

Regarding `C/C=C(/C)C(=O)O[C@H]1c2cc(OC)c(OC)c(OC)c2-c2c(cc3c(c2OC)OCO3)C[C@H](C)[C@]1(C)O` [Schisantherin B], the “229E Inhibition rate” value came to 54.7%.

`COc1ccc2c(c1OC)CC1c3c(cc4c(c3-2)OCO4)CCN1C` (stereo not shown) [Crebanine]: the “229E Inhibition rate” value was 62.7%.

Regarding `COc1c2c(cc3c1-c1c(cc4c(c1OC)OCO4)C[C@H](C)[C@H](C)C3)OCO2` [Schisandrin C], the “229E Inhibition rate” value is 52.7%.

In the case of `COC(=O)/C=C/c1ccc(O)cc1` [Methyl p-coumarate], where the note is “229E Inhibition rate, 24 h”, the “229E Inhibition rate” value stood at 15.5%.

Take `COC(=O)C1=CO[C@@H](O[C@@H]2O[C@H](CO)[C@@H](O)[C@H](O)[C@H]2O)[C@H]2[C@@H]1C=C[C@@]2(O)CO` [Gardenoside]: the “229E Inhibition rate” value came to 10.6%.

For `CCCCCCCCCCCCCCCC(=O)OC[C@H](CO)OC(=O)CCCCCCCCCCCCCCC` [1,2-Dipalmitoyl-sn-glycerol], the “229E Inhibition rate” value turned out to be 6%.

On to `COC(=O)C1=CO[C@@H](O[C@@H]2O[C@H](CO)[C@@H](O)[C@H](O)[C@H]2O)[C@@H]2[C@@H](C)CC(=O)[C@]12O` [Hastatoside], for which the “229E Inhibition rate” value was determined as 0%.

As for `C[C@H](CC(=O)O)[C@H]1CC[C@H]2[C@@H]3[C@H](O)C[C@@H]4C[C@H](O)CC[C@]4(C)[C@H]3C[C@H](O)[C@]12C` [Norcholic acid], the “229E Inhibition rate” value is given as 0%.

In the case of `Cc1cccc(CC(=O)O)c1` [m-Tolylacetic acid], the “229E Inhibition rate” value was 18.9%.

With `O=C1O[C@H]([C@@H](O)CO)C(O)=C1O` [L-Ascorbic acid], the “229E Inhibition rate” value (229E Inhibition rate, 24 h) was 17.7%.

Regarding `OC[C@H]1O[C@H](OC[C@H]2O[C@H](O[C@]3(CO)O[C@H](CO)[C@@H](O)[C@@H]3O)[C@H](O)[C@@H](O)[C@@H]2O)[C@H](O)[C@@H](O)[C@H]1O` [Raffinose], the “229E Inhibition rate” value worked out at 52.1%.

With `OC[C@H]1O[C@@](CO)(O[C@H]2O[C@H](CO[C@@H]3O[C@H](CO)[C@@H](O)[C@H](O)[C@H]3O)[C@@H](O)[C@H](O)[C@H]2O)[C@@H](O)[C@@H]1O` [Gentianose], the “229E Inhibition rate” value came out at 0%.

Regarding `OC[C@H]1O[C@H](OC[C@H]2O[C@H](OC[C@H]3O[C@H](O[C@]4(CO)O[C@H](CO)[C@@H](O)[C@@H]4O)[C@H](O)[C@@H](O)[C@@H]3O)[C@H](O)[C@@H](O)[C@H]2O)[C@H](O)[C@@H](O)[C@H]1O` [Stachyose (tetrahydrate)], the “229E Inhibition rate” value was 43.8%.

Consider `C=C(C)[C@@H]1CC[C@]2(C(=O)O[C@@H]3O[C@H](CO[C@@H]4O[C@H](CO)[C@@H](O[C@@H]5O[C@@H](C)[C@H](O)[C@@H](O)[C@H]5O)[C@H](O)[C@H]4O)[C@@H](O)[C@H](O)[C@H]3O)CC[C@]3(C)[C@H](CC[C@@H]4[C@@]5(C)CC[C@H](O[C@@H]6OC[C@H](O)[C@H](O)[C@H]6O[C@@H]6O[C@@H](C)[C@H](O)[C@@H](O)[C@H]6O)[C@@](C)(CO)[C@@H]5CC[C@]43C)[C@@H]12` [Pulchinenoside C], for which the “229E Inhibition rate” value is on record as 12.2%.

For the compound `C=C1C(=O)O[C@@H]2C[C@@]3(C)CCCC(=C)[C@@H]3C[C@H]12` [Isoalantolactone], the “229E Inhibition rate” value came to 20.6%.

As to `C[C@@H]1C[C@H]2OC(=O)[C@@]3(C)CCC[C@@](C)([C@@H]23)[C@@]1(O)CCc1ccoc1` [Marrubiin], the “229E Inhibition rate” value worked out at 59.8%.

On to `CC1=C2C(=O)O[C@@H](c3ccoc3)[C@]2(C)CCC1` [Fraxinellone], for which the “229E Inhibition rate” value stood at 13.5%.

Consider `C[C@@H](O)[C@@H](C)O` [2,3-Butanediol], for which the “229E Inhibition rate” value (229E Inhibition rate, 24 h) worked out at 20.3%.

Regarding `O=C(CCCCCCCCc1ccc(O)c(O)c1)c1c(O)cccc1O` [Malabaricone C], the “229E Inhibition rate” value is reported as 42.8%.

Consider `O=c1c(-c2ccc(O)cc2)coc2cc(O)cc(O)c12` [Genistein], for which the “229E Inhibition rate” value worked out at 17.6%.

As for `CC(C)=CCc1c(-c2ccc(O)cc2O)oc2c(CC=C(C)C)c(O)cc(O)c2c1=O` [Mulberrin], the “229E Inhibition rate” value amounted to 20.6%.

For `CC(C)=CCc1c(O)cc(O)c2c(=O)cc(-c3ccc(O)cc3)oc12` [Licoflavone C], the “229E Inhibition rate” value was 28.1%.

For the compound `CC(C)=CCc1c(O)ccc(-c2coc3cc(O)cc(O)c3c2=O)c1O` [Licoisoflavone A], the “229E Inhibition rate” value is given as 0%.

In the case of `CC(C)=CCc1cc(-c2coc3cc(O)cc(O)c3c2=O)cc(O)c1O` [Glycyrrhisoflavone], the “229E Inhibition rate” value was 62.7%.

On to `CC(C)=CCc1c(O)cc(O)c2c(=O)c(-c3ccc(O)cc3)coc12` [Lupiwighteone], for which the “229E Inhibition rate” value turned out to be 63.8%.

On to `COc1cc2c(cc1OC)-c1cc3ccc4c(c3c(=O)n1CC2)OCO4` [8-Oxoepiberberine], for which the “229E Inhibition rate” value came to 17.9%.

For the compound `O=C(O)C1CCCCN1O` (stereo not shown) [N-Hydroxypipecolic acid], the “229E Inhibition rate” value turned out to be 19%.

Take `COC(=O)[C@@]1(C)CC[C@]2(C(=O)O)CC[C@]3(C)C(=CC[C@@H]4[C@@]5(C)C[C@H](O)[C@H](O)[C@@](C)(CO)[C@@H]5CC[C@]43C)[C@@H]2C1` [Phytolaccagenin]: the “229E Inhibition rate” value came out at 22.3%.

Turning to `CC[C@H](C)[C@H](N)C(=O)N[C@@H](C)C(=O)N[C@@H](CCCN=C(N)N)C(=O)N[C@@H](CCCN=C(N)N)C(=O)N[C@@H](Cc1cnc[nH]1)C(=O)N1CCC[C@H]1C(=O)N[C@@H](Cc1ccc(O)cc1)C(=O)N[C@@H](Cc1ccccc1)C(=O)N[C@@H](CC(C)C)C(=O)O` [Kinetensin] (H-IARRHPYFL-OH), the “229E Inhibition rate” value was found to be 56.1%.

In the case of `CSCC[C@H](NC(=O)[C@H](CC(C)C)NC(=O)CNC(=O)[C@H](Cc1ccccc1)NC(=O)[C@H](Cc1ccccc1)NC(=O)[C@H](CCC(N)=O)NC(=O)[C@H](CCC(N)=O)NC(=O)[C@@H]1CCCN1C(=O)[C@H](CCCCN)NC(=O)[C@@H]1CCCN1C(=O)[C@@H](N)CCCN=C(N)N)C(N)=O` [Substance P], the “229E Inhibition rate” value amounted to 0%.

For the compound `CC(C)[C@H](NC(=O)[C@H](CC(=O)O)NC(=O)[C@H](CCCCN)NC(=O)[C@@H](N)CCCN=C(N)N)C(=O)N[C@@H](Cc1ccc(O)cc1)C(=O)O` [Thymopentin] (H-RKDVY-OH), the “229E Inhibition rate” value (229E Inhibition rate, 24 h) is listed as 21.6%.
